This is part of a sample that, as a whole, favours compounds with a hit. Of some 83,000 tested, about 20% had one in any assay.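 Single-dose data. Exposure time 48 hours. Values below 10 considered active.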 Calls of active or inactive are those of the source.
Experiments:
Test in all cases: NCI-60 one-dose screen, 48 h (100 = growth as untreated, 0 = no growth, -100 = all killed)
Conditions in all cases: 10 µM unless noted
[1] = system: HCT-15 colon
[2] = system: HT29 colon
[3] = system: SNB-75 CNS
[4] = system: SNB-19 CNS
[5] = system: U251 CNS
[6] = system: SK-MEL-5 melanoma
[7] = system: UACC-62 melanoma
[8] = system: LOX IMVI melanoma
[9] = system: SK-MEL-28 melanoma

Measured: growth

Cc1cc(-c2nnc(/C=C/c3ccc4c(c3)OCO4)o2)n[nH]1
inactive: [1] 44.3% | [2] 23% | [3] 51.3% | [4] 86.8% | [5] 85.1% | [6] 70.9% | [7] 69.5% | [8] 52.5% | [9] 71.5%

CCCCCNCCCCCNc1cc(OC)cc2cccnc12
inactive: [1] 88.6% | [2] 64.2% | [3] 61.7% | [4] 94.1% | [5] 79.8% | [6] 31.1% | [7] 75.3% | [8] 95.5% | [9] 91.9%

C=CCOc1c(Br)cc(Br)cc1Br
inactive: [1] 62.9% | [2] 104% | [3] 60.7% | [4] 50.5% | [5] 46.8% | [6] 59% | [7] 37.2% | [8] 64.4% | [9] 77.8%

CN(C)CCOc1nc2c3cccnc3cc(-c3cccc(Cl)c3)c2c2ncccc12
inactive: [3] 38.2% | [4] 26.4% | [5] 11.2%
active: [1] -10.9% | [2] 1.5% | [6] 1.23% | [7] -75.6% | [8] -94.5% | [9] -81.6%

CCOc1cccc(/C=N/NC(=O)Cc2ccc(Nc3ccnc(C(F)(F)F)c3)cc2)c1O
active: [6] -36% | [7] -5.55% | [8] 2.43%
inactive: [1] 17.3% | [2] 85% | [3] 39.4% | [4] 28% | [5] 20.6% | [9] 60.6%

CN(C)CCOc1nc2c3ccncc3cc(-c3cccc(Cl)c3)c2c2cnccc12
active: [8] 5.79%
inactive: [1] 22.1% | [2] 17% | [3] 39.8% | [4] 28.4% | [5] 28% | [6] 10.8% | [7] 24.6% | [9] 13.3%

N#Cc1nc(-c2ccc(Cl)cc2)cc(-c2ccc(Nc3nc(N4CCCCC4)nc(N4CCCCC4)n3)cc2)c1N
inactive: [1] 108% | [2] 113% | [3] 81.5% | [4] 104% | [5] 102% | [6] 97.6% | [7] 106% | [8] 95.8%

Cc1ccc(N2C3c4ccccc4N(S(=O)(=O)c4ccc(C)cc4)C2c2ccccc2N3S(=O)(=O)c2ccc(C)cc2)cc1
inactive: [1] 94.9% | [2] 101% | [3] 89.5% | [4] 111% | [5] 91.8% | [6] 103% | [7] 99.6% | [8] 98.7% | [9] 99.3%

O=C(CN1CCN(c2ccccc2)CC1)N1CCN(c2nnc(-c3ccc(Cl)cc3)c(-c3ccc(Cl)cc3)n2)CC1
inactive: [1] 45.4% | [2] 32.3% | [3] 66.8% | [4] 82.1% | [5] 60.4% | [6] 44.2% | [7] 63.1% | [8] 64.6% | [9] 81.9%

Cc1cc(C)c2c(n1)sc1c(Nc3ccc(OCc4ccccc4)cc3)ncnc12
inactive: [1] 100% | [2] 103% | [3] 108% | [4] 101% | [5] 98.4% | [6] 104% | [7] 105% | [8] 91.7% | [9] 114%

NCCCOc1cc2ccccc2cc1C(=O)NCCCOc1cc2ccccc2cc1C(=O)Nc1ccc(Cl)cc1O
active: [1] -55.3% | [2] -90.7% | [3] -68.2% | [4] -65.9% | [5] -86.1% | [6] -70% | [7] -88.6% | [8] -89.6% | [9] -89.2%

N#Cc1c(NN)n(C2OC(CO)C(O)C2O)c2ncnc(N)c12 (stereo unspecified)
active: [1] 3.17% | [2] 4.15% | [6] -67.5% | [7] -39.3% | [8] -4.81% | [9] -15.1%
inactive: [3] 35.2% | [4] 54.7% | [5] 34.5%

CC(C)N=C1CCCC1C(=S)SSC(=S)C1CCCC1=NC(C)C (stereo unspecified)
inactive: [1] 54.6% | [2] 79.1% | [3] 74.3% | [4] 83.5% | [5] 50.3% | [6] 81.6% | [7] 75% | [8] 50.9% | [9] 81%
